Sampled rows, rich in hits. Any-hit rate of the full collection: about 1.1%.
PfHsp40 rescue: compounds rescuing yeast from Plasmodium falciparum HSP40 toxicity. 340,000 tested, 0.68% active. AID 504582. S. cerevisiae expressing PfHsp40, growth rescue, ATP luminescence. growth rescue, % at 12.5 µM; in the data active = growth rescue above about 28%, passing the limit was not always enough;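 note: yeast W303a lacking pdr1 and pdr3 grown in galactose medium; growth measured after three days at 30 °C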
Mtb BioA inh: blocks M. tuberculosis BioA enzyme activity | purified M. tuberculosis BioA enzyme, plate reader | inhibition, % at 9.99 µM | 360,000 tested, 0.096% active | AID 602481; in the data active = inhibition above about 40%
BJeLR lethal: kills HRASV12-expressing BJeLR cells. BJeLR (HRASV12) viability, CellTiter-Glo ATP luminescence, 48 h. inhibition, % (no concentration beside the values). 300,000 tested, 0.17% active. AID 1554; in the data active = inhibition above about 50%
Yp Topo-I inh: Y. pestis Topo-I inhibition via cleavage products. activity, % at 10 µM. 360,000 tested, 0.064% active. Y. pestis Topo-I cleavage product accumulation, plate reader. AID 504884; in the data active = activity above about 50%, passing the limit was not always enough
SARS 3CLpro inh: SARS-CoV 3CLpro protease inhibition. P0C6X7. recombinant SARS-CoV 3CLpro, quenched FRET peptide cleavage. inhibition, % at 6 µM. 290,000 tested, 0.14% active. AID 1706; in the data active = inhibition above about 12%
MazF activator: MazEF (E. coli) toxin RNase activation; P0AE70; FAM/BHQ RNA-DNA oligo cleavage fluorescence, 5 h; activation, % at 20 µM; 350,000 tested, 0.32% active; AID 504720; in the data active = activation above about 50%
Target sequence (P0AE70 whole entry, looked up): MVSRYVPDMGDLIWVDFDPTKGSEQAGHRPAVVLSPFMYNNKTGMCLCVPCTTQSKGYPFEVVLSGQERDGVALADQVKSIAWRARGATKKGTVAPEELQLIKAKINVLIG
* = called active by the depositor; ? = inconclusive; nt = no result shown; ! = repeats disagree.

SMILES	PfHsp40 rescue	Mtb BioA inh	BJeLR lethal	Yp Topo-I inh	SARS 3CLpro inh	MazF activator
COc1ccc(NC(=O)Nc2cccc3c2O[C@H](CN(C)S(=O)(=O)c2cn(C)cn2)[C@H](C)CN([C@H](C)CO)C3=O)cc1	nt	1.2	nt	nt	nt	nt
Cc1ccc(F)cc1S(=O)(=O)N[C@@H]1CCN(Cc2ccc3[nH]ccc3c2)C1	nt	2.3	nt	nt	nt	nt
C#CCOCCOCCOCCNc1nc(N2CCN(C(=O)CCCCCCCCCCNC(=O)[C@H](CO)n3cc(CCCSC)nn3)CC2)nc(N2CCN(C(=O)CCCCCCCCCCNC(=O)[C@H](CCCN=C(N)N)n3cc(C[C@@H](C)CC)nn3)CC2)n1	30.0*	0.2	nt	10.8	nt	-300.7
COc1cccc(N2C(N)=NC(N)=NC2(C)C)c1	-0.2	nt	78.8*	-2.7	5.7	-3.5
COc1ccccc1CN1[C@@H]2CN(C(=O)C3CCC3)c3ccccc3[C@@H]2[C@@H]1CO	nt	3.1	nt	nt	nt	nt
CSC(=S)NN=C(C)c1cccc(C)n1	64.0*	nt	nt	6.5	nt	0.5
O=C(Nc1ccc2c(c1)[C@@H]1C[C@@H](CC(=O)N3CCCCC3)O[C@H](CO)[C@@H]1O2)C1CCC1	nt	-0.6	nt	nt	nt	nt
Cc1cc(C)nc(SCc2cc(=O)c(OC(=O)c3ccc(S(=O)(=O)N(C)C)cc3)co2)n1	90.3*	2.4	-16.4	29.0	3.2	-2.6
COc1ccc(Br)cc1C(=O)N/N=C/c1cccnc1	-2.4	24.5	-18.1	-3.3	1.0	10.1
C#CCOCCOCCOCCNc1nc(N2CCN(C(=O)CCCCCCCCCCNC(=O)Cn3cc(C[C@@H](C)O)nn3)CC2)nc(N2CCN(C(=O)CCCCCCCCCCNC(=O)[C@H](CCCCN)n3cc(CCCC(=O)O)nn3)CC2)n1	-2.1	-0.2	nt	31.4	nt	1.7
O=C(Nc1ccccc1)[C@H]1[C@H](CO)[C@H]2Cn3c(cccc3=O)[C@H]2N1C(=O)C1CCCC1	nt	0.4	nt	nt	nt	nt
Cc1ccc(C(NC(N)=O)c2ccccc2)cc1 (stereo not drawn)	-1.3	-0.6	-4.7	0.8	-1.2	3.6
Cc1cc(C(=O)Nc2ccc3c(c2)C(=O)N(C)[C@H]2CC[C@H](CC(=O)Nc4ccc(Cl)cc4)O[C@@H]2CO3)no1	nt	0.6	nt	nt	nt	nt
C[C@@H]1CN([C@@H](C)CO)C(=O)c2cccc(NS(=O)(=O)c3ccccc3)c2O[C@H]1CN(C)Cc1ccncc1	nt	-0.8	nt	nt	nt	nt
O=Cc1cc(N=Nc2ccccc2Cl)ccc1O	211.1*	nt	4.0	-6.4	0.9	-2.2
CCN(c1ccccc1)S(=O)(=O)c1ccc(C(=O)Nc2nnc(CSC)o2)cc1	40.0*	0.4	6.8	-10.5	-2.5	0.1
CNC(=O)C[C@@H]1CC[C@@H]2[C@H](COc3ccc(NC(=O)Nc4ccccc4OC)cc3C(=O)N2C)O1	nt	-3.1	nt	nt	nt	nt
CC(C)c1ccc[n+](-c2nc([O-])sc2C=O)c1	nt	-1.6	2.6	8.5	3.0	-3.5
CCOC(=O)N1CCN(S(=O)(=O)c2ccc(C(=O)NNc3nc4c(C)cc(C)cc4s3)cc2)CC1	nt	-1.1	-3.4	27.8	3.5	6.9
O=C(Nc1nc(-c2ccccc2)cs1)C1CCCCN1S(=O)(=O)c1ccc(Cl)cc1 (stereo not drawn)	-0.1	nt	5.5	2.4	8.1	-11.5
CCOC(=O)N1CCN(S(=O)(=O)c2ccc(C(=O)NNc3nc4cc(C)cc(C)c4s3)cc2)CC1	323.2*	-0.4	11.0	3.3	5.0	9.8
O=C(OCCNc1ccc(C(F)(F)F)cc1[N+](=O)[O-])c1cc2ccccc2oc1=O	-1.5	nt	0.0	1.7	-3.0	250.9*
OC(CNCC1CCCO1)Cn1c2ccc(Cl)cc2c2cc(Cl)ccc21 (stereo not drawn)	1.8	0.6	6.2	-38.1	-5.9	5.6
COc1c(N2CCN(C(=S)NCc3ccccc3)C(C)C2)c(F)cc2c(=O)c(C(=O)O)cn(C3CC3)c12 (stereo not drawn)	?	-0.3	-2.3	61.7*	5.3	2.6
Cc1cccc(NC(=S)NNC(=O)c2csc3c2CCC(C)C3)c1 (stereo not drawn)	104.5*	0.4	5.7	1.8	1.7	1.2
SMILES	PfHsp40 rescue	Mtb BioA inh	BJeLR lethal	Yp Topo-I inh	SARS 3CLpro inh	MazF activator
C[C@H]1C[C@@H](C)C(=O)[C@@H]([C@H](O)CC2CC(=O)NC(=O)C2)C1	15.6	-0.9	44.0	3.2	-5.3	7.3
Oc1ccc(Cl)cc1C1=Nc2ccccc2N=C(c2ccco2)C1	-0.9	-5.4	-1.6	0.4	6.7	112.9*
O=C(N/N=C/c1cn(-c2ccccc2)nc1-c1cc2ccccc2o1)c1cccnc1	0.2	nt	1.9	-0.2	-2.0	-7.8
Cc1cc(NC(=O)C(C)SCC(=O)N(C)CC(=O)Nc2ccccc2C(F)(F)F)no1 (stereo not drawn)	0.5	-0.5	nt	1.0	nt	2.9
O=c1[nH]c(=O)n(-c2ccc(F)cc2)c(O)c1C=Nc1ccccc1N1CCCC1	-1.9	-2.1	4.8	-4.2	0.1	205.8*
Cc1cc(C(=O)Cn2nc(C(=O)O)c3ccccc3c2=O)c(C)n1-c1ccc(OC(F)F)cc1	-0.6	nt	10.4	68.1*	-3.7	2.6
CCc1ccc[n+](-c2nc3ccccc3nc2C(=C=[N-])C#N)c1	-1.0	nt	4.6	4.7	3.9	577.6*
CC1=CC(C)(C)N(S(=O)(=O)c2ccc(C)cc2)c2ccc(C)cc21	165.1*	0.4	29.0	20.7	2.5	-11.1
Cc1ccn2c(NC3CCCCC3)c(-c3cccc(-c4cccc(Cl)c4)c3)nc2c1	132.3*	-4.5	-6.0	7.7	nt	-30.9
COc1ccc(S(=O)(=O)Nc2ccc3c(c2)CC(=O)N([C@H](C)CO)C[C@H](C)[C@@H](CN(C)C(=O)Nc2ccc(C(F)(F)F)cc2)O3)cc1	nt	0.0	nt	nt	nt	nt

High-throughput results as filed in PubChem BioAssay.
